Inconclusive results are not listed. Active and inactive are the calls of the source. The call rests on the fitted dose curve; in most records, active means well fitted cell-killing curve with a large enough effect in the repeat runs; inconclusive means weak or mixed curves, or effect the other way; inactive means no such curve, though single readings can be large or run the other way.
On the % scale 0 is the no-effect control and ±100 the full control effect; potency means the concentration at half of the fitted maximal effect.

A short description of the assay: qHTS assay to identify aromatase inhibitors - cell viability counter screen (AID 743084).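 Further: cells stimulated with testosterone during compound exposure; nearly all actives have a fitted effect of over 55% in size.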 Particulars: MCF-7 aro ERE viability, CellTiter-Fluor, 24 h; series mostly up to 70.3 µM; activity change, negative = cytotoxicity: at the top concentration. On the technique in general: In qHTS, concentration-response curves come from the screen itself.
In the case of `C=C[C@]1(C)C[C@@H](OC(=O)CSC(C)(C)CNC(=O)[C@H](N)C(C)C)[C@]2(C)[C@H](C)CC[C@]3(CCC(=O)[C@H]32)[C@@H](C)[C@@H]1O`, the Potency was 2.98 µM (active).
Same read-out and setting: next, `Cc1cc(/C=C/c2ccc3cc(N(C)C)ccc3[n+]2C)c(C)n1-c1ccccc1`: 8.04 µM (active).
For `CCC(=O)OCC(=O)[C@@]1(OC(=O)CC)[C@H](C)C[C@H]2[C@@H]3CCC4=CC(=O)C=C[C@]4(C)[C@@]3(F)[C@@H](O)C[C@@]21C`, the “activity change, negative = cytotoxicity” value was -2.18% (inactive).
Still for that read-out and setting: the same measure for `O=C(OCCO)c1ccccc1O`: -1.63% (inactive).
On the same count and under the same terms, next, `CCCCCCCN(CC)CCCC(O)c1ccc(NS(C)(=O)=O)cc1` (stereo not given): 3.35% (inactive); `N#Cc1ccc2c(c1)N(CCCN1CCC(O)CC1)c1ccccc1S2`: -2.21% (inactive); `O=C(CCCN1CCC(C(=O)c2ccc(F)cc2)CC1)c1ccc(F)cc1`: -3.53% (inactive).
Same read-out and setting: the same measure for `C=C1C(=C/C=C2\CCC[C@]3(C)[C@@H]([C@H](C)CCCC(C)(C)O)CC[C@@H]23)C[C@@H](O)C[C@@H]1O`: -1.88% (inactive); for `CN(C)CCCN1c2ccccc2C(C)(C)c2ccccc21`: -3% (inactive).
As for `C/C=C(/CC[C@@H](C)[C@H]1CC[C@H]2C3=CC[C@H]4[C@H](C)[C@@H](O)CC[C@]4(C)[C@H]3CC[C@]12C)C(C)C`, the “activity change, negative = cytotoxicity” value was 3.63% (inactive).
As for `O=C(O)c1c(Cl)c(Cl)c(Cl)c(Cl)c1-c1c2cc(I)c(=O)c(I)c-2oc2c(I)c(O)c(I)cc12`, the Potency is 23.7 µM (active).
Regarding `CCCCCCCCCCCCCCCC(=O)O[C@@H]1CC(C)=C(/C=C/C(C)=C/C=C/C(C)=C/C=C/C=C(C)/C=C/C=C(C)/C=C/C2=C(C)C[C@@H](OC(=O)CCCCCCCCCCCCCCC)CC2(C)C)C(C)(C)C1`, the “activity change, negative = cytotoxicity” value was -3.48% (inactive).
The same measure, in the same setting: the same measure for `Cc1ccc(C2(O)CCN(CCCC(=O)c3ccc(F)cc3)CC2)cc1`: 1.5% (inactive).
As for `CN1CCC(CN2c3ccccc3Sc3ccccc32)C1` (stereo not given), the “activity change, negative = cytotoxicity” value was -6.76% (inactive).
Same read-out and setting: next, `CCC(=O)OCC(=O)[C@@]1(OC(=O)CC)[C@@H](C)C[C@H]2[C@@H]3CCC4=CC(=O)C=C[C@]4(C)[C@@]3(F)[C@@H](O)C[C@@]21C`: 0.908% (inactive).
On the same count and under the same terms, the same measure for `COc1ccc(CNCC(O)COc2ccc3[nH]c(=O)ccc3c2)cc1OC` (stereo not given): -0.0152% (inactive); for `CC#CCC(C)[C@H](O)/C=C/[C@@H]1[C@H]2C/C(=C/CCCC(=O)O)C[C@H]2C[C@H]1O` (stereo not given in full): -3.83% (inactive).
In the case of `CN1CCN(CCC=C2c3ccccc3Sc3ccc(S(=O)(=O)N(C)C)cc32)CC1`, the Potency was 29.8 µM (active).
For `CCCC(=O)O[C@]1(C(=O)COC(=O)CC)[C@@H](C)C[C@H]2[C@@H]3CCC4=CC(=O)C=C[C@]4(C)[C@@]3(F)[C@@H](O)C[C@@]21C`, the “activity change, negative = cytotoxicity” value is -25.3% (inactive).
Regarding `CN(C)CC/C=C1/c2ccccc2CSc2ccccc21`, the “activity change, negative = cytotoxicity” value was -0.232% [at 32.5 µM] (inactive).
With `CC(CN1c2ccccc2Sc2ccc(S(=O)(=O)N(C)C)cc21)N(C)C` (stereo not given), the “activity change, negative = cytotoxicity” value was -15% (inactive).
The same measure, in the same setting: the same measure for `CCOc1ccc(N=C(C)Nc2ccc(OCC)cc2)cc1`: 2.97% (inactive); for `CC(CN(C)C)CN1c2ccccc2Sc2ccc(C(F)(F)F)cc21` (stereo not given): -1.45% (inactive).
On the same count and under the same terms, the same measure for `CN1CCN(C2=Nc3ccccc3Cc3ccccc32)CC1`: 5.12% (inactive).
For the compound `O=C(O[C@H]1CN2CCC1CC2)N1CCc2ccccc2[C@@H]1c1ccccc1`, the “activity change, negative = cytotoxicity” value was -0.835% (inactive).
Still for that read-out and setting: next, `CC(=O)[C@@]1(O)CC[C@H]2[C@@H]3C=C(Cl)C4=CC(=O)CC[C@]4(C)[C@H]3CC[C@@]21C`: -11.6% (inactive).
Still for that read-out and setting: next, `c1ccc2c(c1)Sc1ccccc1N2CCN1CCCC1`: -19.2% (inactive).
Same read-out and setting: the same measure for `O=C(CCCN1CCC(n2c(=S)[nH]c3ccccc32)CC1)c1ccc(F)cc1`: -2.39% (inactive); for `CC(CC(c1ccccc1)c1ccccc1)NC(C)(C)C` (stereo not given): 4.36% (inactive).
As to `CN1CCCC(CN2c3ccccc3Sc3ccccc32)C1` (stereo not given), the “activity change, negative = cytotoxicity” value is -9.44% (inactive).
